Inconclusive results are not listed. Entries that show only a call come without a potency. The source made the active and inactive calls. Unless noted, calls follow the shape of the dose curve; as a rule, active = well fitted cell-killing curve with a large enough effect in the repeat runs; inconclusive = weak or mixed curves, or effect the other way; inactive = no such curve, though single readings can be large or run the other way.
Tested on: not listed separately
Test: qHTS assay to identify small molecule agonists of the estrogen receptor alpha (ER-alpha) signaling pathway in the presence of an antagonist - cell viability counter screen (AID 1259386);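 also: cells exposed to compounds for 22 h at 37 °C before the viability read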
Settings: VM7Luc4E2 viability, CellTiter-Fluor fluorescence, 22 h; series mostly up to 92.4 µM
Summary of the method: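 Using estrogen-depleted VM7Luc4E2 cells, the 15-concentration compound series was applied together with 10.0nM ICI-182,780 and incubated 22hr at 37C/5% CO2. Cell viability was then scored by CellTiter-Fluor.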
Also: nearly all actives have a fitted effect of over 30% in size.
Potency is read from the fitted curve at half-maximal effect.

| SMILES | Potency |
| --- | --- |
| Clc1ccc(C(Cn2ccnc2)OCc2ccc(Sc3ccccc3)cc2)c(Cl)c1 (configuration not stated) | inactive |
| NC(=O)CC[C@@H]1NC(=O)[C@H](Cc2ccccc2)NC(=O)[C@H](Cc2ccc(O)cc2)NC(=O)CCSSC[C@@H](C(=O)N2CCC[C@H]2C(=O)N[C@@H](CCCN=C(N)N)C(=O)NCC(N)=O)NC(=O)[C@H](CC(N)=O)NC1=O | inactive |
| O=CC=C(c1ccccc1)c1ccccc1 | inactive |
| O=C(c1ccc(O)cc1O)c1ccc(O)cc1O | inactive |
| CCC1OCC(COc2ccc(Oc3ccccc3)cc2)O1 (configuration not stated) | inactive |
| Cc1nc(-c2ccc3c(c2)CCN(CCC2CCC(NC(=O)/C=C/c4ccc(F)cc4)CC2)CC3)no1 (configuration not stated) | inactive |
| O=C(Oc1ccccc1)c1ccccc1C(=O)Oc1ccccc1 | inactive |
| C[C@H]1[C@H]2CC[C@H]3[C@@H]4CC=C5C[C@@H](N(C)C)CC[C@]5(C)[C@H]4CC[C@]23CN1C | inactive |
| Cc1c(C)c2c(c(C)c1O)CCC(C)(COc1ccc(CC3SC(=O)NC3=O)cc1)O2 (configuration not stated) | inactive |
| COc1cc(-c2nc(NC(=O)c3cc4cc(C)cc(C)c4n3CC(=O)O)sc2CCC2CCCCC2)c(OC)cc1Cl | inactive |
| CCCCCCCCCCC=O | inactive |
| CSc1cnc(C)cn1 | inactive |
| Cc1cccc(N(C)C(=S)Oc2ccc3c(c2)C2CCC3C2)c1 (configuration not stated) | inactive |
| CCCCCCCC(=O)[O-].CCCCCCCC(=O)[O-].[Zn+2] | inactive |
| O=Cc1cc(O)ccc1Br | inactive |
| O=c1cccccc1O | inactive |
| COC(=O)c1cc(Cl)ccc1OC | inactive |
| CCOC(=O)O[C@]1(C(=O)OCCl)CC[C@H]2[C@@H]3CCC4=CC(=O)C=C[C@]4(C)[C@H]3[C@@H](O)C[C@@]21C | inactive |

| SMILES | Potency |
| --- | --- |
| Cc1cc(O)c(Cl)c(C)c1Cl | inactive |
| C[n+]1cc2c3c(ccc2c2ccc4cc5c(cc4c21)OCO5)OCO3 | 13 µM (active) |
| CCCCN1CCCC[C@H]1C(=O)Nc1c(C)cccc1C | inactive |
| CC[C@H](c1ccc(O)cc1)[C@@H](CC)c1ccc(O)cc1 | inactive |
| COc1cccc(N)c1 | inactive |
| COc1ccc(-c2ccc3cc(C(=O)O)ccc3c2)cc1C12CC3CC(CC(C3)C1)C2 | inactive |
| NNc1nc(-c2ccc(N)cc2)cs1 | 30.6 µM (active) |
| Oc1ccc(N=Nc2ccccc2)cc1 | 27.7 µM (active) |
| CCC(N)(CO)CO | inactive |
| O=C1C=CC(=O)N1c1ccc(Cc2ccc(N3C(=O)C=CC3=O)cc2)cc1 | inactive |
| CN(C)CCCOC1(Cc2ccccc2)CCCCCC1 | inactive |
| C/C=C(\C)C(=O)OCc1ccccc1 | inactive |
| CCc1oc2ccccc2c1C(=O)c1cc(Br)c(O)c(Br)c1 | inactive |
| N#CSc1ccc(N)c([N+](=O)[O-])c1 | 48.9 µM (active) |
| CCCCCCCCCCCCCCCC(=O)OC[C@H](O)[C@H]1OC(=O)C(O)=C1O | inactive |
| O=C(NO)C1(NS(=O)(=O)c2ccc(Oc3ccc(F)cc3)cc2)CCOCC1 | inactive |
| Cc1c(C)c2c(c(C)c1OC(=O)CCC(=O)O)CC[C@@](C)(CCC[C@H](C)CCC[C@H](C)CCCC(C)C)O2 | inactive |
| NNC(=O)c1cccc(C(=O)NN)c1 | inactive |

Target: Progesterone receptor (Homo sapiens) (UniProt P06401)
Test: qHTS assay to identify small molecule agonists of the progesterone receptor (PR) signaling pathway (AID 1346784; calls by dose curve)
Settings: PR-UAS-bla HEK293T, beta-lactamase FRET ratio, 16 h; series mostly up to 92.4 µM
Summary of the method: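 Agonist qHTS: compounds pinned onto 3,000 PR-UAS-bla HEK 293T cells per well in charcoal-stripped serum medium, 16hr at 37C, then beta-lactamase activity measured by LiveBLAzer FRET fluorescence after 2 hours at room temperature.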

Progesterone receptor (Homo sapiens), sequence (P06401 whole entry, looked up): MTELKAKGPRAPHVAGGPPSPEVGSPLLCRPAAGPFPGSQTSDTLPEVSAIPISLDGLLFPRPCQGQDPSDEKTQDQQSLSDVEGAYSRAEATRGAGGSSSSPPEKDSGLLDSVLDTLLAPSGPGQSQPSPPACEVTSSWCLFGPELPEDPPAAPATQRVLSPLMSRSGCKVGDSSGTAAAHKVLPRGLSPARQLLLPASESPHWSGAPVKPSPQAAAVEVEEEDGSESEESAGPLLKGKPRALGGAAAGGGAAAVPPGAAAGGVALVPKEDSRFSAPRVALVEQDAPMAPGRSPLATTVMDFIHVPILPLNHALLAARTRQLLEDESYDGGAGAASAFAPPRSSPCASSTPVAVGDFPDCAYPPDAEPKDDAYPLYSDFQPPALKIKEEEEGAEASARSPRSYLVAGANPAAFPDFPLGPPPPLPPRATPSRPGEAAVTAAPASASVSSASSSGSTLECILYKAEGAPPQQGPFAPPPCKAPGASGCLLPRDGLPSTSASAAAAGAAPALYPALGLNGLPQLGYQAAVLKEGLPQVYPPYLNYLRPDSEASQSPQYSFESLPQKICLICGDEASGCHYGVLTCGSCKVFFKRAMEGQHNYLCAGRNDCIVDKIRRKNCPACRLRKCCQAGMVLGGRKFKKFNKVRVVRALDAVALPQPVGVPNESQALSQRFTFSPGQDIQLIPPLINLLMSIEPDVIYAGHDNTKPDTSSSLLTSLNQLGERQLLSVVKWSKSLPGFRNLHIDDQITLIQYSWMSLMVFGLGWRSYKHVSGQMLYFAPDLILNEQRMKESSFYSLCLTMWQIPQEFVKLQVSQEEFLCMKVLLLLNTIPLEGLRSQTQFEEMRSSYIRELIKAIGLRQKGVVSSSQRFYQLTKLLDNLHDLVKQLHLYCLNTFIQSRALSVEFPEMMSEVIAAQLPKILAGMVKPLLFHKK

| SMILES | Potency | activation |
| --- | --- | --- |
| Clc1ccc(C(Cn2ccnc2)OCc2ccc(Sc3ccccc3)cc2)c(Cl)c1 (configuration not stated) | inactive | – |
| NC(=O)CC[C@@H]1NC(=O)[C@H](Cc2ccccc2)NC(=O)[C@H](Cc2ccc(O)cc2)NC(=O)CCSSC[C@@H](C(=O)N2CCC[C@H]2C(=O)N[C@@H](CCCN=C(N)N)C(=O)NCC(N)=O)NC(=O)[C@H](CC(N)=O)NC1=O | inactive | – |
| O=CC=C(c1ccccc1)c1ccccc1 | inactive | – |
| O=C(c1ccc(O)cc1O)c1ccc(O)cc1O | inactive | – |
| CCC1OCC(COc2ccc(Oc3ccccc3)cc2)O1 (configuration not stated) | inactive | – |
| Cc1nc(-c2ccc3c(c2)CCN(CCC2CCC(NC(=O)/C=C/c4ccc(F)cc4)CC2)CC3)no1 (configuration not stated) | inactive | – |
| O=C(Oc1ccccc1)c1ccccc1C(=O)Oc1ccccc1 | inactive | – |
| C[C@H]1[C@H]2CC[C@H]3[C@@H]4CC=C5C[C@@H](N(C)C)CC[C@]5(C)[C@H]4CC[C@]23CN1C | inactive | – |
| Cc1c(C)c2c(c(C)c1O)CCC(C)(COc1ccc(CC3SC(=O)NC3=O)cc1)O2 (configuration not stated) | inactive | – |
| COc1cc(-c2nc(NC(=O)c3cc4cc(C)cc(C)c4n3CC(=O)O)sc2CCC2CCCCC2)c(OC)cc1Cl | inactive | – |
| CCCCCCCCCCC=O | inactive | – |
| CSc1cnc(C)cn1 | inactive | – |
| Cc1cccc(N(C)C(=S)Oc2ccc3c(c2)C2CCC3C2)c1 (configuration not stated) | inactive | – |
| CCCCCCCC(=O)[O-].CCCCCCCC(=O)[O-].[Zn+2] | inactive | – |
| O=Cc1cc(O)ccc1Br | 0.983 µM (active) | – |
| O=c1cccccc1O | inactive | – |
| COC(=O)c1cc(Cl)ccc1OC | inactive | – |
| CCOC(=O)O[C@]1(C(=O)OCCl)CC[C@H]2[C@@H]3CCC4=CC(=O)C=C[C@]4(C)[C@H]3[C@@H](O)C[C@@]21C | 0.188 µM (active) | – |

| SMILES | Potency | activation |
| --- | --- | --- |
| Cc1cc(O)c(Cl)c(C)c1Cl | inactive | – |
| C[n+]1cc2c3c(ccc2c2ccc4cc5c(cc4c21)OCO5)OCO3 | – | -18.8% [at 19 µM] (inactive) |
| CCCCN1CCCC[C@H]1C(=O)Nc1c(C)cccc1C | inactive | – |
| CC[C@H](c1ccc(O)cc1)[C@@H](CC)c1ccc(O)cc1 | inactive | – |
| COc1cccc(N)c1 | inactive | – |
| COc1ccc(-c2ccc3cc(C(=O)O)ccc3c2)cc1C12CC3CC(CC(C3)C1)C2 | inactive | – |
| NNc1nc(-c2ccc(N)cc2)cs1 | inactive | – |
| Oc1ccc(N=Nc2ccccc2)cc1 | inactive | – |
| CCC(N)(CO)CO | inactive | – |
| O=C1C=CC(=O)N1c1ccc(Cc2ccc(N3C(=O)C=CC3=O)cc2)cc1 | inactive | – |
| CN(C)CCCOC1(Cc2ccccc2)CCCCCC1 | inactive | – |
| C/C=C(\C)C(=O)OCc1ccccc1 | inactive | – |
| CCc1oc2ccccc2c1C(=O)c1cc(Br)c(O)c(Br)c1 | inactive | – |
| N#CSc1ccc(N)c([N+](=O)[O-])c1 | inactive | – |
| CCCCCCCCCCCCCCCC(=O)OC[C@H](O)[C@H]1OC(=O)C(O)=C1O | inactive | – |
| O=C(NO)C1(NS(=O)(=O)c2ccc(Oc3ccc(F)cc3)cc2)CCOCC1 | inactive | – |
| Cc1c(C)c2c(c(C)c1OC(=O)CCC(=O)O)CC[C@@](C)(CCC[C@H](C)CCC[C@H](C)CCCC(C)C)O2 | inactive | – |
| NNC(=O)c1cccc(C(=O)NN)c1 | inactive | – |

From PubChem BioAssay (Tox21)
